These results are taken from PubChem BioAssay AID2451 (National Center for Advancing Translational Sciences (NCATS), 2010).

In all, about 290,000 compounds went through this assay and about 2,100 (0.72%) were called active. Where a call stands in place of a potency, no number is given. Inconclusive results (about 4%) are left out. Calls follow the shape of the dose curve; as a rule, active = well fitted inhibition curve with a large enough effect; inconclusive = small, poorly fitted or top-dose-only effect, or effect the other way; inactive = flat fitted curve, though single readings scatter. The full list was thinned out, with actives kept by preference.
Potency is read from the fitted curve at half-maximal effect.

Chain of Fructose-bisphosphate aldolase (Giardia intestinalis (strain ATCC 50803 / WB clone C6)) (A8B2U2 whole entry, looked up): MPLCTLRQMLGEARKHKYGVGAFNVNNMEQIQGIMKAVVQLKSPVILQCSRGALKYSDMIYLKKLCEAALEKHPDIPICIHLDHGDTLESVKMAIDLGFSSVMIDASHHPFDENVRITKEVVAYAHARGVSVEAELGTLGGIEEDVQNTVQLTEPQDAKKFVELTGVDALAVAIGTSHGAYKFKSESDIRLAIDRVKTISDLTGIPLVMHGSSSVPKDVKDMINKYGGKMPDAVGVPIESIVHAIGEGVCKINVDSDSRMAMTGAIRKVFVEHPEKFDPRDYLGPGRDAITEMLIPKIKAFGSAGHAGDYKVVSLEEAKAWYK

The assay addresses Fructose-bisphosphate aldolase (Giardia intestinalis (strain ATCC 50803 / WB clone C6)) (UniProt A8B2U2). The assay is described as follows: qHTS Assay for Inhibitors of Fructose-1,6-bisphosphate Aldolase from Giardia Lamblia. Also: nearly all actives have a fitted effect of over 55% in size. As to conditions: purified Giardia FBPA; series mostly up to 59.6 µM. An outline of the steps: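 Giardia FBPA (40 nM reagent) was preincubated 10 min at RT with compound (up to 57.5 uM final), then substrate plus GAPDH/TPI/NAD/arsenate coupling system with diaphorase/resazurin was added; resorufin fluorescence (525/598 nm) was read after 20 min.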
Turning to `COc1c(O)c2c(=O)cc(OC)c3c4c(OC)cc(=O)c5c(O)c(OC)c6c(c(c1C[C@@](C)(O)[C@H]6C(C)=O)c23)c54`, the Potency result was “inactive”.
As to `O=C(CCC(=O)n1ncc2ccccc21)NCc1ccccc1Cl`, the Potency result was “inactive”.
As for `Cc1ccc(C(=O)O/N=C(\N)c2ccccn2)cc1Cl`, the Potency entry was “inactive”.
Take `O=C(NCCN1CCN(C(=O)c2cccc([N+](=O)[O-])c2)CC1)C(=O)NCc1ccc(Cl)cc1`: the Potency result was “inactive”.
Next, `CC(=O)c1ccc(NC(=O)CCc2nnc3ccc(NCc4ccco4)nn23)cc1`: “inactive”; `CCCCc1cc(=O)oc2c(C)c(OCC(=O)N3CCC(C(N)=O)CC3)ccc12`: “inactive”; `CCS(=O)(=O)c1cc([N+](=O)[O-])c(Sc2ccccc2N)s1`: 15.8 µM (active).
For `Cc1ccc(C(=O)NCC(=O)OCc2nnc(-c3ccccc3)o2)cc1` the value was “inactive”; for `C=CCc1c(C)nc2cc(-c3ccccc3)[nH]n2c1=O`, “inactive”; for `O=c1oc2ccccc2c(CNc2ccccc2)c1[N+](=O)[O-]`, “inactive”.
For `CC(=O)N(C1=C(Cl)C(=O)c2ccccc2C1=O)c1ccc(C(=O)O)cc1` the value was 2.24 µM (active).
As for `N#CC1=C(N)Oc2n[nH]c(CSc3ccccc3)c2C12C(=O)Nc1ccccc12` (stereo not given), the Potency result is “inactive”.
For `Cc1nc2cc(C(F)(F)F)ccc2n1CCNc1nc(-c2cc(Cl)c(N)c(Cl)c2)cs1` the value was “inactive”; for `CCOc1ccc(N(C)Cc2cc(=O)oc3ccc(OC)cc23)cc1`, “inactive”.
For `Cc1ccccc1NC(=O)C1CCCN(C(=O)NCc2ccccc2)C1` (stereo not given) the value was “inactive”.
For `CCN1CCc2c(C#N)c(NCc3ccccc3)nc(NCCO)c2C1` the value was 5.61 µM (active); for `O=C(CN1CCN(c2ccccc2)CC1)Nc1ccc(F)cc1`, “inactive”.
In the case of `O=C(NCc1ccccn1)c1cc(Br)ccc1Cl`, the Potency entry was “inactive”.
For `C=CCSc1nc2c(c(=O)[nH]c(=O)n2C)n1Cc1ccccc1` the value was “inactive”; for `CC(CN1CCOCC1)OC(=O)c1ccc(C(C)(C)C)cc1` (stereo not given), “inactive”; for `O=c1c(O)c(Br)ccc2c(Br)c(O)c(O)c(O)c12`, 11.2 µM (active).
As to `CCc1ccc(NC(=O)C(=O)NNC(=O)c2cccs2)cc1`, the Potency entry was “inactive”.
Next, `Cc1nc2ccc(NC(=S)N3CCC(C)CC3)cc2nc1C`: 15.8 µM (active); `COc1ccc(Cl)cc1NC(=O)c1cccc(N2C(=O)C3CC=CCC3C2=O)c1` (stereo not given): “inactive”; `Cn1nccc1C(=O)N1CCCC(C(=O)c2ccc(Oc3ccccc3)cc2)C1` (stereo not given): “inactive”.
Next, `O=C(Nc1nnc(-c2ccco2)o1)c1ccc(S(=O)(=O)N2CCOCC2)cc1`: 17.7 µM (active); `Cn1nccc1/C=N\NC(=O)c1ccc(Cl)cc1`: “inactive”.
Next, `O=C(N/N=C/c1ccco1)c1ccc(C(=O)N/N=C/c2ccco2)o1`: “inactive”; `CCN(CC)Cc1c(C(=O)N/N=C/c2cccc(OCc3ccc(F)cc3)c2)nnn1-c1nonc1N`: “inactive”.
Turning to `Cc1nnc(N/N=C/c2ccccn2)[nH]c1=O`, the Potency is 1.99 µM (active).
As to `COc1ccc(C(=O)NNS(=O)(=O)c2ccc(C)cc2)cc1`, the Potency result was “inactive”.
For `Nc1ccccc1Sc1ccc(C(F)(F)F)cc1[N+](=O)[O-]`, the Potency entry is “inactive”.
For `CC(C)CN(Cc1c(O)ccc2c(=O)c(-c3ccccc3)coc12)CC(C)C` the value was “inactive”; for `O=[N+]([O-])c1ccc2nc(-c3ccccn3)[nH]c2c1`, 7.92 µM (active).
For `COc1ccc2oc(=O)c(C(=O)NCc3ccccn3)cc2c1` the value was “inactive”; for `CN1C(=O)c2cccc3c(N)ccc(c23)C1=O`, “inactive”; for `O=S(=O)(c1ccc(NC(=S)NN=C(C2CC2)C2CC2)cc1)N1CCOCC1`, 7.06 µM (active).
Next, `O=C(Nc1ccccc1Cl)Nc1cccc2cccnc12`: “inactive”; `CC1CCCN(CCOCCOc2ccccc2-c2ccccc2)C1` (stereo not given): “inactive”; `CCn1c(SCC(=O)N/N=C/c2ccccc2OCC(=O)O)nnc1-c1ccc(C(C)(C)C)cc1`: “inactive”.
Consider `O=[N+]([O-])c1cc([N+](=O)[O-])c2cccnc2c1O`, for which the Potency is 15.8 µM (active).
For `Cc1ccc(S(=O)(=O)N(CCCN(C)C)Cc2ccc3c(c2)OCO3)cc1` the value was “inactive”; for `Cc1ccc(OCC(=O)Nc2ccc3oc(=O)ccc3c2)cc1C`, “inactive”; for `CCNC(=O)CC1C(=O)N(c2ccc(OC)cc2)C(=O)N1CCOC` (stereo not given), “inactive”.
With `O=C(CNC(=O)COc1ccccc1)NCCc1ccccn1`, the Potency result was “inactive”.
As for `COc1cccc(OC)c1C(=O)Nc1ccc2c(c1)n(C)c(=O)n2C`, the Potency entry is “inactive”.
Next, `O=c1[nH]c2ccccc2n2c(-c3ccccc3)nnc12`: 0.998 µM (active).
With `Cc1ccc(NC2(C#N)C(=O)Nc3ccccc32)cc1` (stereo not given), the Potency result was “inactive”.
For `COc1ccc(C)cc1N(CC(=O)N1CCCC1)S(=O)(=O)c1ccccc1` the value was “inactive”; for `CCc1nnc(NC(=O)CSc2nnc(-c3ccncc3)n2Cc2ccccc2)s1`, “inactive”.
With `Oc1ccc2ccccc2c1N=Nc1nccs1`, the Potency is 12.6 µM (active).
Next, `COC(=O)c1cccc(N2C(=O)C3C4C=CC(CC4)C3C2=O)c1` (stereo not given): “inactive”.
Next, `O=C(NC(=S)Nc1ccc(S(=O)(=O)N2CCOCC2)cc1)c1ccccc1[N+](=O)[O-]`: “inactive”; `CCOC(=O)c1cc(Sc2ccccc2N)cc(C(=O)OCC)n1`: “inactive”; `CN(C)CCCn1c(=O)n(Cc2ccccc2)c(=O)c2c3c(sc21)CCCCC3`: “inactive”.
For `O=C(Nc1cccc(Cl)c1)c1cc(S(=O)(=O)N2CCCCC2)c[nH]1` the value was “inactive”; for `CN1C2C=C(N(C(=O)c3ccc(Cl)cc3)c3ccccc3)CC1CC2` (stereo not given), “inactive”.
For the compound `CC(C)(c1ccccc1)c1ccc(OCCN)cc1`, the Potency result was “inactive”.
For the compound `COC(=O)c1cc(S(=O)(=O)N2CCN(c3cc(C)ccc3C)CC2)c[nH]1`, the Potency result was “inactive”.
Take `CC(C)CCn1c(=O)c2c(nc3n2CCCN3Cc2ccccc2)n(C)c1=O`: the Potency entry is “inactive”.
Next, `COc1ccc(N=Nc2c(-c3ccc(OC)cc3)[nH]oc2=O)cc1`: 12.6 µM (active).
Consider `CC(C)c1ccc(S(=O)(=O)N2CCC3(CC2)OCCO3)cc1`, for which the Potency entry was “inactive”.
Next, `CC(=O)Nc1cccc(Nc2nc(-c3cccs3)nc3ccccc23)c1`: “inactive”; `COCn1c(C(O)c2ccccc2)cc2ccccc21` (stereo not given): “inactive”; `Cc1cnc(NC(=O)c2ccccn2)s1`: 7.92 µM (active).
For `NS(=O)(=O)c1ccc(N=Nc2c(O)[nH]c3ccc(Br)cc23)cc1` the value was “inactive”; for `Cc1cc(OCCN2CCCC2)ccc1C(C)C`, “inactive”.
For `COc1cccc(C(=O)Nc2nnc(S(=O)(=O)N3CCCCC3)s2)c1` the value was 17.8 µM (active).
Consider `Cc1nn(C)cc1N1C(=O)c2cccc3c(N)ccc(c23)C1=O`, for which the Potency result is “inactive”.
For `N=c1ccccn1Cc1ccccc1` the value was “inactive”.
